# From PubChem BioAssay (NCI)
# The panel holds about 83,000 compounds, 20% with a hit somewhere; the sample as a whole holds those more often.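 Plates (96-well) were seeded with cells, treated with compound at one concentration, and incubated for 48 hours before percent growth was determined.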 Values without a mark were called inactive. The source made the active and inactive calls. Rule for the calls: active = growth percent below 10; inactive = the rest.
# What was measured:
# Assay in all cases: NCI-60 one-dose screen, 48 h (100 = growth as untreated, 0 = no growth, -100 = all killed)
# Settings in all cases: 10 µM unless noted
# HCT-15 colon = tested on: HCT-15 colon
# SNB-75 CNS = tested on: SNB-75 CNS
# SNB-19 CNS = tested on: SNB-19 CNS
# U251 CNS = tested on: U251 CNS
# PC-3 prostate = tested on: PC-3 prostate
# SK-MEL-5 melanoma = tested on: SK-MEL-5 melanoma
# UACC-62 melanoma = tested on: UACC-62 melanoma
# LOX IMVI melanoma = tested on: LOX IMVI melanoma
# SK-MEL-28 melanoma = tested on: SK-MEL-28 melanoma
# HT29 colon = tested on: HT29 colon
Compound,growth (HCT-15 colon),growth (SNB-75 CNS),growth (SNB-19 CNS) [%],growth (U251 CNS),growth (PC-3 prostate),growth (SK-MEL-5 melanoma),growth (UACC-62 melanoma),growth (LOX IMVI melanoma),growth (SK-MEL-28 melanoma),growth (HT29 colon) [%]
O=C1CCC/C=C\C[C@H]2C=CC(=O)/C2=C/C[C@H](C/C=C\CC(F)(F)F)O1,-5.57% (active),68.7%,11.3,-65.5% (active),-42.5% (active),-90.7% (active),-12.1% (active),-88.2% (active),-28.6% (active),–
CNC(C)=O,105%,104%,104,93.4%,96.6%,102%,105%,95%,101%,–
Cc1cc(C)c2c(=O)[nH]c(SCC(=O)Nc3cccc(S(=O)(=O)N(C)C)c3)nc2n1,119%,90.7%,95.9,108%,95.4%,113%,98.3%,101%,126%,–
O=C(Nc1ccccc1)OCC1OCOC(COC(=O)Nc2ccccc2)C1OC(=O)Nc1ccccc1 (stereo not given),–,32%,73.2,74.9%,64.2%,67.8%,73.1%,29.7%,39.2%,43.1
COc1cc(Br)c(OC)cc1Br,103%,90.4%,108,98.9%,91.2%,98.4%,94.8%,90%,105%,–
O=C(/C=C/c1ccccc1)n1c(-c2ccc(Cl)cc2)nc2ccccc21,-24.8% (active),18.1%,41.1,-0.388% (active),6.09% (active),-70.6% (active),-84.7% (active),-82.9% (active),-65.4% (active),–
CCCCOc1nc2c(C)cccc2cc1C1CNC(=O)c2ccccc2N1 (stereo not given),43.4%,56.6%,47,63.7%,40.1%,43.4%,29.1%,60.8%,66.4%,–
C=CCOc1cccc(/C=C/C(=O)c2sc(Nc3cccnc3)nc2C)c1,33.5%,2.22% (active),57.7,50.7%,44.6%,74.9%,59.9%,32.9%,87.1%,–
Cn1c(C(N)=O)cc2c1-c1nc(NC3CCCCC3)ncc1CCC2,90.5%,104%,81.9,83.8%,94.8%,95%,103%,89.6%,97.4%,–
C=C1C(=O)O[C@H]2[C@H]1CC/C(COC(=O)NCCc1ccc(Br)cc1)=C\CC[C@@]1(C)O[C@@H]21,1.58% (active),56.8%,40.9,41.2%,36.4%,64%,-54.3% (active),-68.2% (active),30.6%,–
CC(Br)C(Br)c1cc2c(cc1Br)OCO2 (stereo not given),101%,78.2%,111,93.1%,79.2%,104%,108%,96.2%,105%,–
O=C(O)c1cccc([N+](=O)[O-])c1/C=C/c1ccccc1,102%,86.9%,101,97.4%,124%,103%,107%,96%,105%,–
COc1ccc(-n2c(C)cc(-c3ccccc3)c2C)cc1,37.9%,41.2%,69.6,43.5%,31.7%,-3.53% (active),–,42.1%,58.1%,–
CCN1C(=S)N(CC)C2Nn3c(s/c(=C4\C(=O)N(C)c5ccccc54)c3=O)=NC21 (stereo not given),35.5%,-1.67% (active),70.6,51.4%,38.6%,19.6%,48.4%,49.2%,59.6%,–
